Results taken from PubChem BioAssay AID1159580 (chemical genetic matrix, 2015).
Out of some 5,500 compounds screened, about 2,000 (36%) were called active. Inconclusive results (about 18%) are left out. No stated cut-off is given here; in the data, active means normalized growth mostly below about 0.91 (no sharp cut-off); inconclusive means no clear call, values can overlap the other calls; inactive means mostly above about 0.92. This is one part of the list.

Test: chemical genetic growth profiling, strain panel (AID 1159580);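 further: tested at 20 µM; growth read once vehicle control cultures reached saturation at 30 °C; 1 = growth at the plate median or of vehicle wells; lower values mean less growth of the strain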
Conditions: growth OD
[1] = S. cerevisiae deletion strains, locus YAL013W, strain DEP1, hits give low values
[2] = S. cerevisiae deletion strains, locus YBR229C, strain ROT2, hits give low values
[3] = S. cerevisiae deletion strains, locus YCL061C, strain MRC1, hits give low values
[4] = S. cerevisiae deletion strains, locus YDL101C, strain DUN1, hits give low values
[5] = S. cerevisiae deletion strains, locus YDR150W, strain NUM1, hits give low values
[6] = S. cerevisiae deletion strains, locus YEL061C, strain CIN8, hits give low values
[7] = S. cerevisiae deletion strains, locus YGR078C, strain PAC10, hits give low values
[8] = S. cerevisiae deletion strains, locus YHR030C, strain SLT2, hits give low values
[9] = S. cerevisiae deletion strains, locus YHR087W, strain rtc3, hits give low values
[10] = S. cerevisiae deletion strains, locus YJR043C, strain POL32, hits give low values
[11] = S. cerevisiae deletion strains, locus YJR075W, strain HOC1, hits give low values
[12] = S. cerevisiae deletion strains, locus YKL190W, strain CNB1, hits give low values
[13] = S. cerevisiae deletion strains, locus YLR039C, strain RIC1, hits give low values
[14] = S. cerevisiae deletion strains, locus YLR058C, strain SHM2 (second series), hits give low values
[15] = S. cerevisiae deletion strains, locus YLR085C, strain ARP6, hits give low values
[16] = S. cerevisiae deletion strains, locus YLR262C, strain YPT6, hits give low values
[17] = S. cerevisiae deletion strains, locus YML094W, strain GIM5, hits give low values
[18] = S. cerevisiae deletion strains, locus YMR219W, strain ESC1, hits give low values
[19] = S. cerevisiae deletion strains, locus YMR263W, strain SAP30, hits give low values
[20] = S. cerevisiae deletion strains, locus YNL153C, strain GIM3, hits give low values
[21] = S. cerevisiae deletion strains, locus YNL298W, strain CLA4 (second series), hits give low values
[22] = S. cerevisiae deletion strains, locus YNL322C, strain KRE1, hits give low values
[23] = S. cerevisiae deletion strains, locus YNR030W, strain Alg12, hits give low values
[24] = S. cerevisiae deletion strains, locus YPL055C, strain LGE1, hits give low values
[25] = S. cerevisiae deletion strains, locus YPL241C, strain CIN2, hits give low values
[26] = S. cerevisiae deletion strains, locus YPR135W, strain CTF4, hits give low values
[27] = S. cerevisiae deletion strains, locus YAR019C, strain CDC15, hits give low values
[28] = S. cerevisiae deletion strains, locus YBL105C, strain PKC1, hits give low values
[29] = S. cerevisiae deletion strains, locus YBR135W, strain CKS1, hits give low values
[30] = S. cerevisiae deletion strains, locus YBR136W, strain MEC1, hits give low values
[31] = S. cerevisiae deletion strains, locus YBR160W, strain CDC28, hits give low values
[32] = S. cerevisiae deletion strains, locus YDL017W, strain CDC7, hits give low values
[33] = S. cerevisiae deletion strains, locus YDL028C, strain MPS1, hits give low values
[34] = S. cerevisiae deletion strains, locus YDL108W, strain KIN28, hits give low values
[35] = S. cerevisiae deletion strains, locus YDL132W, strain cdc53, hits give low values
[36] = S. cerevisiae deletion strains, locus YDL214C, strain PRR2, hits give low values
[37] = S. cerevisiae deletion strains, locus YDR052C, strain DBF4, hits give low values
[38] = S. cerevisiae deletion strains, locus YDR054C, strain cdc34, hits give low values
[39] = S. cerevisiae deletion strains, locus YDR226W, strain ADK1, hits give low values
[40] = S. cerevisiae deletion strains, locus YDR477W, strain SNF1, hits give low values
[41] = S. cerevisiae deletion strains, locus YER123W, strain YCK3, hits give low values
[42] = S. cerevisiae deletion strains, locus YER133W, strain GLC7, hits give low values
[43] = S. cerevisiae deletion strains, locus YFL009W, strain cdc4, hits give low values
[44] = S. cerevisiae deletion strains, locus YFL029C, strain CAK1, hits give low values
[45] = S. cerevisiae deletion strains, locus YFR003C, strain YPI1, hits give low values
[46] = S. cerevisiae deletion strains, locus YFR019W, strain FAB1, hits give low values
[47] = S. cerevisiae deletion strains, locus YFR028C, strain CDC14, hits give low values
[48] = S. cerevisiae deletion strains, locus YGR040W, strain KSS1, hits give low values
[49] = S. cerevisiae deletion strains, locus YGR052W, strain FMP48, hits give low values
[50] = S. cerevisiae deletion strains, locus YGR092W, strain DBF2, hits give low values
[51] = S. cerevisiae deletion strains, locus YHR079C, strain IRE1, hits give low values
[52] = S. cerevisiae deletion strains, locus YHR082C, strain KSP1, hits give low values
[53] = S. cerevisiae deletion strains, locus YHR205W, strain SCH9, hits give low values
[54] = S. cerevisiae deletion strains, locus YIL147C, strain SLN1, hits give low values
[55] = S. cerevisiae deletion strains, locus YJL095W, strain BCK1, hits give low values
[56] = S. cerevisiae deletion strains, locus YJL128C, strain PBS2, hits give low values
[57] = S. cerevisiae deletion strains, locus YJL157C, strain FAR1, hits give low values
[58] = S. cerevisiae deletion strains, locus YJR016C, strain ILV3, hits give low values
[59] = S. cerevisiae deletion strains, locus YJR066W, strain TOR1 (second series), hits give low values
[60] = S. cerevisiae deletion strains, locus YJR066W, strain TOR1, hits give low values
[61] = S. cerevisiae deletion strains, locus YKL048C, strain ELM1, hits give low values
[62] = S. cerevisiae deletion strains, locus YKL067W, strain YNK1, hits give low values
[63] = S. cerevisiae deletion strains, locus YKL101W, strain HSL1, hits give low values
[64] = S. cerevisiae deletion strains, locus YKL193C, strain SDS22, hits give low values
[65] = S. cerevisiae deletion strains, locus YKL203C, strain TOR2, hits give low values
[66] = S. cerevisiae deletion strains, locus YLR113W, strain HOG1, hits give low values
[67] = S. cerevisiae deletion strains, locus YLR133W, strain CKI1, hits give low values
[68] = S. cerevisiae deletion strains, locus YLR403W, strain SFP1, hits give low values
[69] = S. cerevisiae deletion strains, locus YML070W, strain DAK1, hits give low values
[70] = S. cerevisiae deletion strains, locus YMR001C, strain CDC5, hits give low values
[71] = S. cerevisiae deletion strains, locus YMR205C, strain PFK2 (second series), hits give low values
[72] = S. cerevisiae deletion strains, locus YMR277W, strain FCP1, hits give low values
[73] = S. cerevisiae deletion strains, locus YNL006W, strain LST8, hits give low values
[74] = S. cerevisiae deletion strains, locus YNL020C, strain ARK1, hits give low values
[75] = S. cerevisiae deletion strains, locus YNL161W, strain CBK1, hits give low values
[76] = S. cerevisiae deletion strains, locus YNL183C, strain NPR1, hits give low values
[77] = S. cerevisiae deletion strains, locus YNL207W, strain RIO2, hits give low values
[78] = S. cerevisiae deletion strains, locus YNL222W, strain SSU72, hits give low values
[79] = S. cerevisiae deletion strains, locus YNL307C, strain MCK1 (second series), hits give low values
[80] = S. cerevisiae deletion strains, locus YOL078W, strain AVO1, hits give low values
[81] = S. cerevisiae deletion strains, locus YOL136C, strain PFK27, hits give low values
[82] = S. cerevisiae deletion strains, locus YOR061W, strain CKA2, hits give low values
[83] = S. cerevisiae deletion strains, locus YOR119C, strain RIO1, hits give low values
[84] = S. cerevisiae deletion strains, locus YOR231W, strain MKK1, hits give low values
[85] = S. cerevisiae deletion strains, locus YOR329C, strain SCD5, hits give low values
[86] = S. cerevisiae deletion strains, locus YPL031C, strain PHO85, hits give low values
[87] = S. cerevisiae deletion strains, locus YPL153C, strain RAD53, hits give low values
[88] = S. cerevisiae deletion strains, locus YPL204W, strain HRR25, hits give low values
[89] = S. cerevisiae deletion strains, locus YPL209C, strain IPL1, hits give low values
[90] = S. cerevisiae deletion strains, locus YPL256C, strain CLN2, hits give low values
[91] = S. cerevisiae deletion strains, locus YPR025C, strain CCL1, hits give low values
[92] = S. cerevisiae deletion strains, locus YPR106W, strain ISR1, hits give low values
[93] = S. cerevisiae deletion strains, locus YPR111W, strain DBF20, hits give low values
[94] = S. cerevisiae deletion strains, strain NNK1, hits give low values
[95] = S. cerevisiae deletion strains, strain TSCII, hits give low values

Measured: normalized growth

COC(=O)c1c(-c2c(Cl)cccc2Cl)noc1NC(=O)NN1CCCCC1
inactive: [1] 1.02 | [2] 1.02 | [3] 1.01 | [4] 1.01 | S. cerevisiae deletion strains, locus YDL134C, strain PPH21, hits give low values 0.993 | [5] 0.993 | [6] 1 | [7] 1.03 | S. cerevisiae deletion strains, locus YGR229C, strain SMI1, hits give low values 1 | [8] 0.973 | [9] 1.03 | S. cerevisiae deletion strains, locus YJL187C, strain SWE1, hits give low values 1.01 | [10] 1.01 | [11] 1.02 | [12] 1 | [13] 0.963 | [14] 1.01 | [15] 0.992 | [16] 0.977 | [17] 1.04 | [18] 1.01 | [19] 1 | S. cerevisiae deletion strains, locus YMR307W, strain GAS1, hits give low values 1 | [20] 1.01 | [21] 1 | [22] 1.01 | [23] 0.987 | S. cerevisiae deletion strains, locus YOL006C, strain TOP1, hits give low values 1.05 | [24] 1.01 | [25] 0.911 | [26] 0.969 | S. cerevisiae strains, strain wild type, hits give low values 0.999

Cc1ccc(NNC(=O)c2c(C)noc2C)cc1Cl
inactive: [27] 0.977 | [28] 0.972 | [29] 0.982 | [30] 0.975 | [31] 0.982 | [32] 0.979 | [33] 0.986 | [4] 0.976 | [34] 0.981 | [35] 0.987 | [36] 0.939 | [37] 0.988 | [38] 0.993 | [39] 0.978 | [40] 0.946 | [41] 0.857 | [42] 0.947 | [43] 0.986 | [44] 0.984 | [45] 0.983 | [46] 0.903 | [47] 0.992 | [48] 0.925 | [49] 0.987 | [50] 0.833 | [8] 0.865 | [51] 0.964 | [52] 1.02 | [53] 0.926 | [54] 0.983 | [55] 0.929 | [56] 0.979 | [57] 0.923 | [58] 0.981 | [59] 0.909 | [60] 0.983 | [61] 0.916 | [62] 0.935 | [63] 0.943 | [64] 0.985 | [65] 1 | [66] 0.868 | [67] 0.943 | [68] 0.92 | [69] 0.906 | [70] 0.984 | [71] 0.955 | [72] 0.986 | [73] 0.99 | [74] 0.948 | [75] 0.98 | [76] 0.98 | [77] 0.992 | [78] 0.982 | [79] 0.881 | [80] 0.98 | [81] 0.922 | [82] 0.917 | [83] 0.976 | [84] 0.917 | [85] 0.986 | [86] 0.944 | [87] 0.922 | [88] 0.956 | [89] 0.973 | [90] 0.903 | [91] 0.981 | [92] 0.981 | [93] 0.961 | [94] 0.975 | [95] 0.98

Cc1onc(-c2c(F)cccc2Cl)c1C(=O)NNc1cc(Cl)cc(Cl)c1
inactive: [27] 0.987 | [28] 0.984 | [29] 0.987 | [30] 0.985 | [31] 0.976 | [32] 0.989 | [33] 0.986 | [4] 0.987 | [34] 0.976 | [35] 0.989 | [36] 0.902 | [37] 0.99 | [38] 0.982 | [39] 0.991 | [40] 0.931 | [41] 0.864 | [42] 0.937 | [43] 0.979 | [44] 0.977 | [45] 0.987 | [46] 0.908 | [47] 0.976 | [48] 0.894 | [49] 0.951 | [50] 0.937 | [8] 0.962 | [51] 0.939 | [52] 0.964 | [53] 0.89 | [54] 0.989 | [55] 0.942 | [56] 0.956 | [57] 0.916 | [58] 0.988 | [59] 0.883 | [60] 0.984 | [61] 0.878 | [62] 0.927 | [63] 0.894 | [64] 0.98 | [65] 0.992 | [67] 0.906 | [68] 0.901 | [69] 0.89 | [70] 0.98 | [71] 0.936 | [72] 0.983 | [73] 0.984 | [74] 0.914 | [75] 0.979 | [76] 0.935 | [77] 0.987 | [78] 0.988 | [79] 0.879 | [80] 0.978 | [81] 0.884 | [82] 0.908 | [83] 0.972 | [84] 0.889 | [85] 0.984 | [86] 0.936 | [87] 0.928 | [88] 0.918 | [89] 0.979 | [91] 0.98 | [92] 0.956 | [93] 0.955 | [94] 0.955 | [95] 0.986
active: [66] 0.798 | [90] 0.839

Cc1onc(-c2c(Cl)cccc2Cl)c1C(=O)OCC(F)(F)F
inactive: [1] 1.01 | [2] 1.01 | [3] 1.02 | [4] 0.984 | [5] 0.982 | [6] 1 | [7] 0.99 | [8] 1.05 | [9] 0.986 | [10] 0.99 | [11] 1 | [12] 1 | [13] 0.955 | [14] 1.01 | [15] 0.971 | [16] 0.942 | [17] 1.01 | [18] 0.997 | [19] 1 | [20] 1.02 | [21] 1.02 | [22] 1 | [23] 0.985 | [24] 1.01 | [25] 1.04 | [26] 0.989
